# Test results: ChEMBL document CHEMBL3988442, “University of Dundee, Small-Polar-MMV Screening Library” (2021)
# For part of these data: Entries with a potency or affinity are not part of this list.
# What was measured:
# Set-up in all cases: scale not given: direction of the effect not stated beside the values
# [1] = biological target: Protein translocase subunit SecA (Escherichia coli (strain K12)) (UniProt P10408); assay: Assay to Identify E. coli SecA ATPase Inhibitors; type: functional; details: 30 µM
# [2] = biological target: T1, Ubiquitin-activating enzyme e1, putative (Leishmania donovani (strain BPK282A1)) (UniProt E9BSI1); assay: Leishmania donovani Ubiquitin Activating Enzyme (LdE1); type: functional; details: 30 µM
# T1 sequence (whole entry): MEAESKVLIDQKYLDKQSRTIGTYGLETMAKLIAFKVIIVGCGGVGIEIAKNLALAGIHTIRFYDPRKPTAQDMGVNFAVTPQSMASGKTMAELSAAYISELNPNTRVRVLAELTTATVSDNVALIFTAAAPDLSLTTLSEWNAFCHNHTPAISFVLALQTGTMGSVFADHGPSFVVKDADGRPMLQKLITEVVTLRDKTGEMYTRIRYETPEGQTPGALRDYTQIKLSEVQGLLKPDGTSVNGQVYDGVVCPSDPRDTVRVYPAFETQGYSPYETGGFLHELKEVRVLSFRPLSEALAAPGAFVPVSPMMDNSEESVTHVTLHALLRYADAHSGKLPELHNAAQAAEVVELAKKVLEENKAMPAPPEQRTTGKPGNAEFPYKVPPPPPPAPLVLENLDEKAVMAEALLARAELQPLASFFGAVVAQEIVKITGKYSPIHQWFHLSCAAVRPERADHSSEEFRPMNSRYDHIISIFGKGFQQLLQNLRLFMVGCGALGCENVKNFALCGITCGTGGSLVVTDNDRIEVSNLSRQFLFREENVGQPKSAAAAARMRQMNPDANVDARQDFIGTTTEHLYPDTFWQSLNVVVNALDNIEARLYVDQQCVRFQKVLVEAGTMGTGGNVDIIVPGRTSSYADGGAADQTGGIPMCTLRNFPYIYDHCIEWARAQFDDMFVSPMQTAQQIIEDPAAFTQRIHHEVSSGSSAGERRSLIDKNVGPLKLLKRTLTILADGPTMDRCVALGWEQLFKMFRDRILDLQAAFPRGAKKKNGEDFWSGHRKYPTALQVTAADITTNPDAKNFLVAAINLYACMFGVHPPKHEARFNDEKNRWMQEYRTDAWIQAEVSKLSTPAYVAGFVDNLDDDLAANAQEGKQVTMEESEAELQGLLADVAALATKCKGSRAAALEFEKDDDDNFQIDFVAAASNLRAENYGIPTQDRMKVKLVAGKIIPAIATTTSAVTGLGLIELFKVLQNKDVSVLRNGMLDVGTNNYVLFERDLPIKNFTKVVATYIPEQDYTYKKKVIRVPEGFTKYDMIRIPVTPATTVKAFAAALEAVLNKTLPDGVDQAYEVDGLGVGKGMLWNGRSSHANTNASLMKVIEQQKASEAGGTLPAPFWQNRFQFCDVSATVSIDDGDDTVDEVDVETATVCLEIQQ
# [3] = biological target: Sialic acid-binding Ig-like lectin 9 (Homo sapiens) (UniProt Q9Y336); assay: Hs-Siglec9 ALPHAscreen SOP 20170721; details: 10 µM
# Trypanosoma cruzi = assay: Trypanosoma cruzi phosphomannomutase and mannose-1-phosphate guanylyltransferase assay; type: functional; details: 10 µM
# [4] = biological target: T2, Arginase-2, mitochondrial (Homo sapiens) (UniProt P78540); assay: in vitro enzyme assay to detect the production of urea directly proportional to the activity of Arginase II; type: functional; details: 33.3 µM; further: in the data most compounds retested in dose-response had high values
# T2 sequence (whole entry): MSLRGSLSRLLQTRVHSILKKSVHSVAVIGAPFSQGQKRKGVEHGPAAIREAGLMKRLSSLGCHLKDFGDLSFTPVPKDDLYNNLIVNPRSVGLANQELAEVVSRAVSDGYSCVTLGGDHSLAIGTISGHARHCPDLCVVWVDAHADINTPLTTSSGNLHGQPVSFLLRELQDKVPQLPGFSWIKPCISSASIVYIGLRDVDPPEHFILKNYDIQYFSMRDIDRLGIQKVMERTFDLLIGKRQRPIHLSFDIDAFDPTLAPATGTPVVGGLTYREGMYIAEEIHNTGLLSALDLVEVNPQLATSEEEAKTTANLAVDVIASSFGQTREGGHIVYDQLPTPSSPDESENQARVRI
# [5] = biological target: T3, Proteasome subunit beta (Trypanosoma cruzi) (UniProt O96673); assay: Trypanosoma cruzi proteasome chymotrypsin-like activity (TcProtChymo) assay.; further: in the data most compounds retested in dose-response had high values; type: functional; details: 9.37 µM
# T3 sequence (whole entry): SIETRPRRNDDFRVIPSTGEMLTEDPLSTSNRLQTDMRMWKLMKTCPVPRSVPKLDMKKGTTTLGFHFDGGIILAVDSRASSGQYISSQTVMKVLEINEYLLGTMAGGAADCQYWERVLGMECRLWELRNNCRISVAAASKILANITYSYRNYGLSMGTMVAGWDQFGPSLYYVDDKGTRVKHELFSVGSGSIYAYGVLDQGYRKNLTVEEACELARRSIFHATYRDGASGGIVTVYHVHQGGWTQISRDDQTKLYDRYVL
# Homo sapiens = species on record: Homo sapiens; assay: To identify inhibition of the IFN signalling (Jak-Stat) pathway via expression of an eGFP reporter gene under the control of an IFN-stimulated response element (ISRE) containing MxA promoter.; type: functional; details: 30 µM
# [6] = biological target: T4, Tyrosyl-tRNA synthetase, putative (Trypanosoma cruzi (strain CL Brener)) (UniProt Q4DSP6); assay: Trypanosoma cruzi tyrosyl tRNA synthetase (TcYRS) _High Tyrosine SOP; type: functional; details: 30 µM; further: in the data most compounds retested in dose-response had high values
# T4 sequence (whole entry): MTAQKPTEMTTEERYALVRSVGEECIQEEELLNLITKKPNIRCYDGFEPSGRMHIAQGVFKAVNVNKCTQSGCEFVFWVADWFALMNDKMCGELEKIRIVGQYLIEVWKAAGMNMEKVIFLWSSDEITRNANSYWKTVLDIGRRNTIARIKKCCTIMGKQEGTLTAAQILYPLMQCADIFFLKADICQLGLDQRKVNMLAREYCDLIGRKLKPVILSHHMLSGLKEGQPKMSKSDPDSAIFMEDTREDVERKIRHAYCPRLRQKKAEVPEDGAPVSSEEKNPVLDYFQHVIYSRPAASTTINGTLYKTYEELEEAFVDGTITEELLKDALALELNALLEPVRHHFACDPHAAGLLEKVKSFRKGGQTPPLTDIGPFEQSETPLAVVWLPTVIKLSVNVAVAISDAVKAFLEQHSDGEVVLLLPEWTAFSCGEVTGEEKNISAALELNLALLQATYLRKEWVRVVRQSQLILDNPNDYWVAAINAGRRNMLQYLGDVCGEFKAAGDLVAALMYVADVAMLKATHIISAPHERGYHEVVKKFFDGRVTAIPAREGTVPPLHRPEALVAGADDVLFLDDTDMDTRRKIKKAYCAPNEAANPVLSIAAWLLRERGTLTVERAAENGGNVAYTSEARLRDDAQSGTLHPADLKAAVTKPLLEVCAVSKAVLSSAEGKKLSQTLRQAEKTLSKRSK
# [7] = biological target: T4, Tyrosyl-tRNA synthetase, putative (Trypanosoma cruzi (strain CL Brener)); assay: Trypanosoma cruzi tyrosyl tRNA synthetase (TcYRS) SOP; type: functional; details: 30 µM
# [8] = biological target: Chromo domain-containing protein 1 (Saccharomyces cerevisiae (strain ATCC 204508 / S288c) (Baker's yeast)) (UniProt P32657); assay: ScCHD-1 Enzyme Inhibition Assay; type: functional; details: 30 µM; further: in the data most compounds retested in dose-response had high values
# Chain of Chromo domain-containing protein 1 (Saccharomyces cerevisiae (strain ATCC 204508 / S288c) (Baker's yeast)) (P32657 whole entry, the tested form may be a part): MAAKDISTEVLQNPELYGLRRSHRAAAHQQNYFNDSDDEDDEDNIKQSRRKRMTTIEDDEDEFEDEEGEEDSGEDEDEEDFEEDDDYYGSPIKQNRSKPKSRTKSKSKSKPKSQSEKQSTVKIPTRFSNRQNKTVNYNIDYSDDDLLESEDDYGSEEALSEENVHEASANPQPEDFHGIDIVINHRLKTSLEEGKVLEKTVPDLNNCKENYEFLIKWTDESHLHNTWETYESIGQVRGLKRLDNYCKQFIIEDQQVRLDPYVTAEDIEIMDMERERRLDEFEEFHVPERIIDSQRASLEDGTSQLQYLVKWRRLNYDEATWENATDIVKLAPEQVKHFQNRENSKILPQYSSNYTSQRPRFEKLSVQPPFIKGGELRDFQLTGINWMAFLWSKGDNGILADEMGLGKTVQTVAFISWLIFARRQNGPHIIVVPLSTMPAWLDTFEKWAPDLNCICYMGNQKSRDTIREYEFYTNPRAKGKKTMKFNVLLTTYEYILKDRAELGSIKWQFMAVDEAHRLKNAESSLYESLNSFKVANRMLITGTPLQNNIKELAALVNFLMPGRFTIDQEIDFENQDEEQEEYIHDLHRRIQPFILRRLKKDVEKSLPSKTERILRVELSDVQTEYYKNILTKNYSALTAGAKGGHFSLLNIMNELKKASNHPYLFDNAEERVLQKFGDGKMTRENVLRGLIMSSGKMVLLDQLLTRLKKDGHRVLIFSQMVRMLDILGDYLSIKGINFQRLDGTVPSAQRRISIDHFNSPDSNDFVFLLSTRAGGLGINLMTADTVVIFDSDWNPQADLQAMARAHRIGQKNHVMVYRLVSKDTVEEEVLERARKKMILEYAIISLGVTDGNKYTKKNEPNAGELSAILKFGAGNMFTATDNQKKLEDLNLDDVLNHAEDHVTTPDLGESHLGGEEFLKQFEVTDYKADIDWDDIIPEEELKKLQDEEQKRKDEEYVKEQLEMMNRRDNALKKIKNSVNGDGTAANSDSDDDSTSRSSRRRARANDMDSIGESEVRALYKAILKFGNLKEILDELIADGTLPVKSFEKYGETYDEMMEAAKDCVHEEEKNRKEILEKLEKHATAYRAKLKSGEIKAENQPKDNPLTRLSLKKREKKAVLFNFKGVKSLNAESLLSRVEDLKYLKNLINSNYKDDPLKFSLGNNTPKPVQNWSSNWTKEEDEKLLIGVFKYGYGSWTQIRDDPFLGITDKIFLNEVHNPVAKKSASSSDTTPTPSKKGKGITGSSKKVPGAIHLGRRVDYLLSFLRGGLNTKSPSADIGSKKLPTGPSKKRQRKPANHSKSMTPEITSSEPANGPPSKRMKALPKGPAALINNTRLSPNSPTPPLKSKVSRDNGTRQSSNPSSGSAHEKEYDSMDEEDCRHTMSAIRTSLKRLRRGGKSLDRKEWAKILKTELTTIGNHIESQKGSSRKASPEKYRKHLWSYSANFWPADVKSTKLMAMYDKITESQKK
# Chain of Protein translocase subunit SecA (Escherichia coli (strain K12)) (P10408 whole entry): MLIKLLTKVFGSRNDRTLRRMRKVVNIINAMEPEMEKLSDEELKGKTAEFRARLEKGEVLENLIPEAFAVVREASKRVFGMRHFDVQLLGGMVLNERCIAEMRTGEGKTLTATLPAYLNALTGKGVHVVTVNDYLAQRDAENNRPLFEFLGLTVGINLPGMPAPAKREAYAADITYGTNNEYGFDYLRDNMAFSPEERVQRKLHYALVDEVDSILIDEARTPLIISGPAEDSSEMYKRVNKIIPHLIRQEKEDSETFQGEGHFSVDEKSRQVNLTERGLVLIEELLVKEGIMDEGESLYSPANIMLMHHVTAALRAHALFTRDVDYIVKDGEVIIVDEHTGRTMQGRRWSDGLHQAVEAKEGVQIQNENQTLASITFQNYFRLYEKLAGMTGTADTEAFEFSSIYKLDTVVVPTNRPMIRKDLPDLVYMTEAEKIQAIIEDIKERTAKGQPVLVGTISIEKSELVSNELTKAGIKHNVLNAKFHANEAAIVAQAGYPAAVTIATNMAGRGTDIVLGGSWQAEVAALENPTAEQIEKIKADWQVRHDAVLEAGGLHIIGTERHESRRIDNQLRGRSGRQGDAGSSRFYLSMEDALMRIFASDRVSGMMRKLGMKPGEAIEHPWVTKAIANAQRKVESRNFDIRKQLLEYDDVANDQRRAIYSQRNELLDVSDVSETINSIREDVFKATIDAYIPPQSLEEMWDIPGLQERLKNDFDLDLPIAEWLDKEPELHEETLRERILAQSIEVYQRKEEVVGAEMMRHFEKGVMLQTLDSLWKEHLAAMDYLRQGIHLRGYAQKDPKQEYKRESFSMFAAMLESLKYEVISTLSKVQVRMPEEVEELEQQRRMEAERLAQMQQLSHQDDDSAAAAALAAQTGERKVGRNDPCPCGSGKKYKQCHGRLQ
# Chain of Sialic acid-binding Ig-like lectin 9 (Homo sapiens) (Q9Y336 whole entry): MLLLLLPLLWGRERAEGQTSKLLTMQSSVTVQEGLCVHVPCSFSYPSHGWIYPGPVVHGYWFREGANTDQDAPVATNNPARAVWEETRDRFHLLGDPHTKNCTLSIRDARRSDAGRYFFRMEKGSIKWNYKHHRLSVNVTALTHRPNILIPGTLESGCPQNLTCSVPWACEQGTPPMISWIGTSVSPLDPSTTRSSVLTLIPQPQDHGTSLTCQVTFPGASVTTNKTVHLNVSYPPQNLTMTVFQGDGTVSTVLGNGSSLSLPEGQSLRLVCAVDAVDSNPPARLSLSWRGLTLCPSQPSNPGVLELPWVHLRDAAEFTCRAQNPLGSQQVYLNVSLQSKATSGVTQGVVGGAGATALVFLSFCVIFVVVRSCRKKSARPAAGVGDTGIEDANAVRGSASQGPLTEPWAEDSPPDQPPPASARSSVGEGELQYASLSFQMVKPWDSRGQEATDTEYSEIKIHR
SMILES,Percent Effect [1] [%],Percent Effect [2] [%],Percent Effect [3] [%],Percent Effect (Trypanosoma cruzi) [%],Percent Effect [4] [%],Percent Effect [5] [%],Percent Effect (Homo sapiens) [%],Percent Effect [6] [%],Percent Effect [7] [%],Percent Effect [8] [%]
CN(Cc1ccco1)[C@@H]1CN(Cc2ccc(F)cc2)C[C@@H]2CCCO[C@@H]21,-5.51,9.09,-4.8,-5.16,-6.48,15.4,-5.78,3.68,12.8,-3.55
Cn1ccc(C(=O)NCc2cccc(N3CCCCC3=O)c2)cc1=O,2.38,13,8.44,-0.373,-2.66,27.5,14.9,9.8,21.2,-9.09
Cc1ccc(F)cc1S(=O)(=O)NCc1cccnc1N(C)C,2.25,20.8,-2.76,-0.373,-5.53,14.7,26.1,7.84,21.2,-8.95
CC(C)N(Cc1cccc(F)c1)Cc1nc2c(cnn2C)c(=O)[nH]1,-1.46,7.69,6.74,0.469,3.28,1.79,5.6,3.35,13.2,-4.1
Cc1ccc(-c2nc(CN3CCn4c(nnc4C4CC4)C3)co2)cc1,-5.43,-5.33,-0.413,-1.41,0,9.92,-8.93,6.84,12.8,-6.77
Cc1cc(CN(C)C(=O)c2ccnc(N(C)C)c2)no1,-2.33,8,1.08,-5.82,2.22,4.67,9.46,3.68,10.3,-13.6
CCn1cc2c(n1)C(COC)CN(C(=O)COc1ccccc1C)C2 (stereo not given),-5.08,-3.9,1.02,-5.16,-13.4,11,4.86,2.63,5.13,2.06
Cc1noc(C(C)C)c1C(=O)NCCN1CCCCCC1=O,0.794,20.8,3.57,1.68,1.02,14.9,-6.97,6.86,16.5,-7.87
Cc1cnn(CC2CN(CC(=O)N(C)Cc3cccs3)CCO2)c1 (stereo not given),-1.07,5.33,-0.649,-5.82,9.31,13.8,11.2,2.63,2.56,-11.2
CN(Cc1ccccc1)C(=O)c1nc(S(C)(=O)=O)n2ccccc12,-7.02,-92.3,-5.33,9.67,-1.23,1.96,5.84,1.44,13.2,-7.37
CCOc1ncccc1C(=O)N1CCCC(c2nccn2CCOC)C1 (stereo not given),-8.34,5.41,1.4,-1.26,-3.85,12.2,9.33,3.72,12.2,2.21
CN(C)CC(=O)N1C[C@H]2CCC[C@@]2(COc2ccccn2)C1,-8.78,1.3,1.97,-2.82,-4.86,11.9,7.53,-0.526,5.13,-0.114
Cc1ncc(S(C)(=O)=O)c(C2CCCNC2)n1 (stereo not given),-0.171,2.7,5.3,-2.81,1.75,8.39,18.1,6.92,12.2,111
Cc1ccc(C(=O)N2CCCC3(CCCC(=O)N3C)C2)cc1F (stereo not given),-2.74,19.5,-4.32,-1.5,4.11,14.5,5.96,7.73,10,-9.62
Cc1cnc(CN2CCCC2c2noc(C)n2)cn1 (stereo not given),-3.01,-2.67,-1.58,0.602,0.444,14.5,-11.3,11.1,12.8,-6.87
CNC(=O)c1ccc(CN(C(=O)c2scnc2C)C2CC2)cc1,-5.91,-7.69,-10.3,-0.845,-2.87,3.67,17.5,-3.35,-6.02,-4.57
COc1ccccc1CCN(C)C(=O)NC(C)c1nncn1C (stereo not given),-6.85,10.7,12.9,-1.21,0,16.2,-2.26,2.63,5.13,-8.54
CCc1nc(C)c(C(=O)NCCN2CCC(C)CC2)s1,-2.31,-2.6,7.15,-4.1,-2.25,-6.84,9.62,0.98,11.8,-2.04
Cc1ncnc(NCc2cc3n(n2)CCCN(S(C)(=O)=O)C3)c1C,-4.52,8.11,3.12,-1.07,-1.75,7.71,-0.0892,5.85,14.6,-4.37
CCc1sc(-c2nnc(CNCCn3cc(C)cn3)o2)cc1C,-2.72,5.2,8.91,-6.34,4.71,1.93,10.2,4.9,7.06,-8.57
CC(C)Oc1ncccc1CNC(=O)c1ccco1,-4.42,16,0.422,0.402,5.32,13.5,7.02,5.79,17.9,-8.28
c1ccc(OC2CCCC2)c(CNC2CCc3ncnn3C2)c1 (stereo not given),-3.8,10.3,-13.9,5.35,2.87,20.7,3.46,6.22,18.1,-3.21
CC(C)C(=O)N1CCC2(CCCN(CCOc3ccccc3)C2)C1 (stereo not given),-6.57,1.3,-1.94,-3,1.83,1.63,7.35,2.9,10,11.6
CC(C)CN1CCC2(CCN(Cc3ccoc3)CC2)C1=O,-1.85,27.3,3.42,3.94,-4.57,19.7,-0.618,10.6,12.5,-9.31
